“And” between values parts separate entries of the source, which are not always exact repeats. Equal values may be shown once. Inconclusive results are not listed. A call without a number means that no potency is given here. Values without a mark were called inactive. The source made the active and inactive calls. The call rests on the fitted dose curve.

Our source for the Potency and activity, negative = inhibition values is PubChem BioAssay (Tox21).
Potency means the concentration at half of the fitted maximal effect.

Sequence of Acetylcholinesterase (Homo sapiens) (P22303 whole entry, looked up): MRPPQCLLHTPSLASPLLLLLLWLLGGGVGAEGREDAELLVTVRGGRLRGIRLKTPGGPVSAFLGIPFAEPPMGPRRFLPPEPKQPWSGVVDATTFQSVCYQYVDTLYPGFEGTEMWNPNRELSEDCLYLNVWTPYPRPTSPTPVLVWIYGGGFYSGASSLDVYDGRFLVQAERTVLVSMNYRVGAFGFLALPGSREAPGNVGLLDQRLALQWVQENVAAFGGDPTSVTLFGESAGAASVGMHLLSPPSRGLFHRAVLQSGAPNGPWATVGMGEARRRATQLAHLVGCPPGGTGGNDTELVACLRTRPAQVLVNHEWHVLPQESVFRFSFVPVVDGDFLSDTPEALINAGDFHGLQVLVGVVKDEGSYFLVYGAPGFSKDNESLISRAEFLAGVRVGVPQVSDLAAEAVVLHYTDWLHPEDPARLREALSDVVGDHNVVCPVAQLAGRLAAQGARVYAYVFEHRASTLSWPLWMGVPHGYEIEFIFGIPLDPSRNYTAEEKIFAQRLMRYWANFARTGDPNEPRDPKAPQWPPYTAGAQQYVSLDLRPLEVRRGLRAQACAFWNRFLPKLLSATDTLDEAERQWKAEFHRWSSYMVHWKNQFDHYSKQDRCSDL

For this assay, the target named is Acetylcholinesterase (Homo sapiens) (UniProt P22303). Description: Acetylcholinesterase (AChE) small molecule antagonists: colormetric cell-based qHTS assay (AID 1347395). Further: nearly all actives have a fitted effect of over 30% in size. The note with it: SH-SY5Y cells AChE activity, colorimetric (Ellman); series mostly up to 115 µM. The text has this:
National Center for Advancing Translational Sciences [NCATS]
Division of Preclinical Innovation [DPI]
U.S. Environmental Protection Agency [EPA]
National Institutes of Environmental Health Sciences [NIEHS]
National Toxicology Program [NTP]
U.S. Food and Drug Administration [FDA]
Acetylcholinesterase (AChE) is the primary cholinesterase in the body that hydrolyzes a key neurotransmitter, acetylcholine. Inhibition of AChE activity can lead to neurotoxicity. The known inhibitors include organophosphorous pesticides (OP), chemical warfare agents, drugs, and various phytochemicals.
A homogenous cell-based assay using the Amplite Colormetric acetylcholinesterase assay kit (AAT Bioquest, Sunnyvale, CA) was used to evaluate the chemicals in the Tox21 10K library that inhibit AChE activity. The assay uses 5, 5-dithiobis-(2-nitrobenzoic acid) (DTNB) to quantify the thiocholine produced from the hydrolysis of acetylthiocholine by AChE from the SH-SY5Y cells.
Tox21 Assay Protocol Summary:
For the cell-based AChE assay, 2,000 SH-SY5Y cells in 4 uL/well were dispensed into black, clear-bottom 1536-well plates using a Multidrop Combi dispenser (Thermo Scientific, MA). The assay plates were incubated overnight at 37 C to allow cells to attach to the wells, followed by the transfer of 23 nL of compound or DMSO (vehicle control) by a Pintool Station (Wako Automation, CA). The plates were incubated for 30 min at 37 C and 5% CO2, followed by the addition of 4 uL of detection cocktail solution (DTNB, acetylthiocholine) into each well using a Flying Reagent Dispenser (Beckman Coulter, CA) and then 90 min incubation at 37 C.
As to `Cc1c(N)cccc1C(F)(F)F`, the Potency result is “inactive”.

As to `Oc1ccc(O)c2c(O)cccc12`, the Potency entry was “inactive”.

For `Nc1nc2c(ncn2COCCO)c(=O)[nH]1`, the Potency entry was “inactive”.

With `ClC(Cl)=C(c1ccc(Cl)cc1)c1ccccc1Cl`, the Potency result was “inactive”.

In the case of `COC(=O)C1CCC(C(=O)OC)CC1` (stereo not given), the Potency entry is “inactive”.

`C[C@H](CCC(=O)O)[C@H]1CC[C@H]2[C@@H]3CC[C@@H]4C[C@H](O)CC[C@]4(C)[C@H]3CC[C@]12C`: the Potency entry is “inactive”.

Consider `NC(=O)COCCN1CCN(C(c2ccccc2)c2ccc(Cl)cc2)CC1` (stereo not given), for which the Potency entry was “inactive”.

With `O=C(O)CNc1ccccc1`, the Potency result is “inactive”.

On to `O=C(O)Cc1cn(-c2ccccc2)nc1-c1ccc(Cl)cc1`, for which the Potency result is “inactive”.

As for `Cn1cnc2c(F)c(Nc3ccc(Br)cc3Cl)c(C(=O)NOCCO)cc21`, the Potency entry is “inactive”.

Regarding `O=C(O)Cc1cccc(-c2cc(CCCCCCc3ccc(O[C@H]4O[C@H](CO)[C@@H](O)[C@H](O)[C@@H]4O)c(-c4cccc(CC(=O)O)c4)c3)ccc2O[C@H]2O[C@H](CO)[C@@H](O)[C@H](O)[C@@H]2O)c1`, the activity, negative = inhibition is 1.5% [at 0.435 µM].

Turning to `CSc1ccc(C=O)cc1`, the Potency entry was “inactive”.

Turning to `CC(=O)O[C@]1(C(C)=O)CC[C@H]2[C@@H]3C=C(Cl)C4=CC(=O)[C@@H]5C[C@@H]5[C@]4(C)[C@H]3CC[C@@]21C`, the Potency entry is “inactive”.

With `c1cc(OCC2CO2)cc(OCC2CO2)c1` (stereo not given), the Potency result was “inactive”.

Turning to `O=Cc1ccccc1C=O`, the Potency result is “inactive”.

Consider `CC(C)c1ccc(C=O)cc1`, for which the Potency entry is “inactive”.

For `CC1OC1C1CCC2(C)OC2C1` (stereo not given), the Potency entry was “inactive”.

Turning to `O=C1OC(c2ccc(O)cc2)(c2ccc(O)cc2)c2ccccc21`, the Potency is 35.6 µM (active) and 24.5 µM (active).

As to `C=CC(=O)OCC(Br)CBr` (stereo not given), the Potency result was “inactive”.

Turning to `O=C1OC(=O)c2ccc3c4c(ccc1c24)C(=O)OC3=O`, the Potency entry was “inactive”.

As for `O=C(Nc1ncc([N+](=O)[O-])s1)c1cccs1`, the Potency entry is “inactive”.

On to `CS(=O)(=O)CCNCc1ccc(-c2ccc3ncnc(Nc4ccc(OCc5cccc(F)c5)c(Cl)c4)c3c2)o1`, for which the Potency result is “inactive”.

As for `CC1CCC2CC1C2(C)C` (stereo not given), the Potency entry was “inactive”.

Consider `O=[N+]([O-])c1c(Cl)cc(Cl)cc1Cl`, for which the Potency entry is “inactive”.

Consider `CC(=O)Nc1ccn(C2COC(COC(=O)c3ccccc3)O2)c(=O)n1` (stereo not given), for which the Potency result was “inactive”.

In the case of `CCn1c2ccccc2c2ccccc21`, the Potency result is “inactive”.

Consider `CCCCCCCCCCC1CO1` (stereo not given), for which the Potency entry was “inactive”.

Consider `COC(=O)c1ccc(C)cc1C1=NC(C)(C(C)C)C(=O)N1` (stereo not given), for which the Potency result was “inactive”.

As for `Nc1ccc([N+](=O)[O-])c(N)c1`, the Potency result was “inactive”.

For the compound `C/C=C/C=N/NC(=O)c1ccncc1`, the Potency entry was “inactive”.

As for `O=c1cc[nH]cc1`, the Potency entry is “inactive”.

With `Cc1nc2ccc(CN(C)c3ccc(C(=O)N[C@@H](CCC(=O)O)C(=O)O)s3)cc2c(=O)[nH]1`, the Potency result was “inactive”.

For `CCCCCCCCCOC(=O)CCCCC(=O)OCCCCCCC`, the Potency result is “inactive”.

As for `CCC(=O)/C=C/C1C(C)=CCCC1(C)C` (stereo not given), the Potency result is “inactive”.

Consider `CCCCCC(CO)CCC` (stereo not given), for which the Potency entry was “inactive”.

Consider `O=C(O)c1cc(C(=O)O)cc([N+](=O)[O-])c1`, for which the Potency entry was “inactive”.

Turning to `C1CCSC1`, the Potency entry was “inactive”.

Regarding `CCOC(=O)C1=C(C)NC(C)=C(C(=O)OC)C1c1cccc(Cl)c1Cl` (stereo not given), the Potency entry was “inactive”.

For `C=CCCCCCCCCC(=O)O`, the Potency entry was “inactive”.

`C1COC(NC(C2CC2)C2CC2)=N1`: the Potency entry is “inactive”.
